PubChem BioAssay (NCI)
This is part of a sample that, as a whole, favours compounds with a hit. Of some 83,000 tested, about 20% had one in any assay.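 The test compound was applied at a single concentration to cells in 96-well plates for 48 hours, and percent growth was recorded.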 The source made the active and inactive calls. Rule for the calls: active = growth percent below 10; inactive = the rest.

Assays:
Assay in all cases: NCI-60 one-dose screen, 48 h (100 = growth as untreated, 0 = no growth, -100 = all killed)
Conditions in all cases: 10 µM unless noted
NCI-H23 lung = tested on: NCI-H23 lung
NCI-H226 lung = tested on: NCI-H226 lung
NCI-H322M lung = tested on: NCI-H322M lung
HOP-62 NSCLC = tested on: HOP-62 NSCLC
NCI-H460 lung = tested on: NCI-H460 lung
NCI-H522 lung = tested on: NCI-H522 lung
A549/ATCC NSCLC = tested on: A549/ATCC NSCLC
786-0 renal = tested on: 786-0 renal
COLO 205 colon = tested on: COLO 205 colon
DU-145 prostate = tested on: DU-145 prostate
K-562 leukemia = tested on: K-562 leukemia
MALME-3M melanoma = tested on: MALME-3M melanoma
MDA-MB-231 breast = tested on: MDA-MB-231 breast
RXF 393 renal = tested on: RXF 393 renal
SF-268 CNS = tested on: SF-268 CNS
SF-295 CNS = tested on: SF-295 CNS
SF-539 CNS = tested on: SF-539 CNS
UACC-257 melanoma = tested on: UACC-257 melanoma
M14 melanoma = tested on: M14 melanoma

Measured: growth

COc1cc(-c2nc(SC(C)C)n(C(C)C)c(=O)c2C#N)ccc1OCc1ccccc1
inactive: NCI-H23 lung 85% | NCI-H226 lung 87.4% | NCI-H322M lung 64.9% | HOP-62 NSCLC 79% | NCI-H460 lung 21% | NCI-H522 lung 84% | A549/ATCC NSCLC 36.7% | 786-0 renal 34.4% | COLO 205 colon 34.5% | DU-145 prostate 99.1% | K-562 leukemia 38.8% | MALME-3M melanoma 82.4% | MDA-MB-231 breast 75.7% | RXF 393 renal 91.1% | SF-268 CNS 85.6% | SF-295 CNS 80.3% | SF-539 CNS 64.6% | UACC-257 melanoma 101% | M14 melanoma 105%

O=C(Nc1nc2ccc([N+](=O)[O-])cc2s1)Nc1ccccc1Cl
inactive: NCI-H226 lung 30.7% | NCI-H322M lung 52.2% | HOP-62 NSCLC 28.2% | NCI-H460 lung 20.1% | A549/ATCC NSCLC 30.2% | 786-0 renal 48.5% | COLO 205 colon 39.8% | DU-145 prostate 40.2% | K-562 leukemia 20.6% | MALME-3M melanoma 12.1% | MDA-MB-231 breast 47.5% | RXF 393 renal 49.2% | SF-268 CNS 41.7% | SF-295 CNS 48.5% | SF-539 CNS 54.7% | UACC-257 melanoma 23.2% | M14 melanoma 45.1%
active: NCI-H23 lung 9.48% | NCI-H522 lung 0.0093%

c1cc(-c2nc3ccc4[nH]ncc4c3c3c2CCCC3)[nH]n1
inactive: NCI-H23 lung 54.8% | NCI-H226 lung 74.9% | NCI-H322M lung 76.6% | HOP-62 NSCLC 68.6% | NCI-H460 lung 38.8% | NCI-H522 lung 30.9% | A549/ATCC NSCLC 48.1% | 786-0 renal 64.7% | COLO 205 colon 54.1% | DU-145 prostate 63% | K-562 leukemia 64% | MALME-3M melanoma 87.7% | MDA-MB-231 breast 89.2% | RXF 393 renal 38% | SF-268 CNS 71.4% | SF-295 CNS 67.5% | SF-539 CNS 54.1% | UACC-257 melanoma 91.1% | M14 melanoma 39.7%

CCNC(=O)N1CCc2cc(OC)c(OCCc3ccc(OC)cc3)cc2C1c1ccc([N+](=O)[O-])cc1C (configuration not stated)
inactive: NCI-H23 lung 21.2% | NCI-H226 lung 38% | NCI-H322M lung 45.4% | HOP-62 NSCLC 25.9% | A549/ATCC NSCLC 11.7% | 786-0 renal 18.2% | COLO 205 colon 25.8% | DU-145 prostate 20.7% | K-562 leukemia 13.7% | MALME-3M melanoma 63.8% | MDA-MB-231 breast 17.7% | SF-268 CNS 32% | SF-295 CNS 10.8% | UACC-257 melanoma 46.6% | M14 melanoma 23.4%
active: NCI-H460 lung 2.37% | NCI-H522 lung -8.41% | RXF 393 renal -9.58% | SF-539 CNS 9.83%

COc1ccc(C(=O)Nc2ncc(Cc3ccccc3Cl)s2)cc1
active: NCI-H460 lung 2.79% | NCI-H522 lung -37.3% | COLO 205 colon -48.3% | K-562 leukemia 7.56% | RXF 393 renal -2.13% | SF-295 CNS 7.7% | SF-539 CNS 2.11%
inactive: NCI-H23 lung 17.9% | NCI-H226 lung 31.7% | NCI-H322M lung 54.3% | HOP-62 NSCLC 39.2% | A549/ATCC NSCLC 24.3% | 786-0 renal 28.9% | DU-145 prostate 18.2% | MALME-3M melanoma 57.1% | MDA-MB-231 breast 24.9% | SF-268 CNS 43.3% | UACC-257 melanoma 67% | M14 melanoma 15.5%

Nc1nc(-c2cccc([N+](=O)[O-])c2)c(N=Nc2cccc([N+](=O)[O-])c2)s1
active: NCI-H23 lung -25.6% | NCI-H460 lung 4.2% | NCI-H522 lung -12% | 786-0 renal -70.4% | RXF 393 renal -64.5% | SF-295 CNS 1.91% | SF-539 CNS -26.4%
inactive: NCI-H226 lung 14.9% | NCI-H322M lung 64.6% | HOP-62 NSCLC 16.5% | A549/ATCC NSCLC 17.5% | COLO 205 colon 106% | DU-145 prostate 56.7% | K-562 leukemia 81.9% | MALME-3M melanoma 52.4% | MDA-MB-231 breast 19.5% | SF-268 CNS 14.7% | UACC-257 melanoma 88.6% | M14 melanoma 14.9%

O=C1/C(=C/C=C/c2ccco2)SC(=S)N1C1CCCCC1
inactive: NCI-H23 lung 91.3% | NCI-H226 lung 105% | NCI-H322M lung 97.4% | HOP-62 NSCLC 102% | NCI-H460 lung 95.7% | NCI-H522 lung 75.9% | A549/ATCC NSCLC 86.8% | 786-0 renal 106% | COLO 205 colon 72.9% | DU-145 prostate 95% | K-562 leukemia 83.5% | MALME-3M melanoma 83.6% | MDA-MB-231 breast 74% | RXF 393 renal 47.7% | SF-268 CNS 109% | SF-295 CNS 97.6% | SF-539 CNS 94.8% | UACC-257 melanoma 67.7% | M14 melanoma 93.8%

CCNC(=O)N1CCc2cc(OC)c(OCCc3ccc(OC)c(N)c3)cc2C1c1ccc(C)cc1C (configuration not stated)
active: NCI-H460 lung 2.6% | NCI-H522 lung -30.2% | A549/ATCC NSCLC 9.14% | RXF 393 renal 7.54%
inactive: NCI-H23 lung 20% | NCI-H226 lung 42.9% | NCI-H322M lung 40.7% | HOP-62 NSCLC 26.9% | 786-0 renal 13.3% | COLO 205 colon 13.3% | DU-145 prostate 16.4% | K-562 leukemia 15.1% | MALME-3M melanoma 62.6% | MDA-MB-231 breast 15% | SF-268 CNS 26.1% | SF-295 CNS 16.1% | SF-539 CNS 13.6% | UACC-257 melanoma 49.1% | M14 melanoma 16.5%
